Results on 7 compounds are retold here after PubChem BioAssay (NCATS).

Results filed as inconclusive are left out. Activity calls are given as the source filed them. Calls come from the whole dose curve; as a rule, active = well fitted inhibition curve with a large enough effect; inconclusive = small, poorly fitted or top-dose-only effect; inactive = flat fitted curve, though single readings scatter.
% is set by controls: 0 for no effect and ±100 for the full control effect.

This experiment concerns HEK293. Description: Cytotoxic Profiling of Annotated Libraries Using Quantitative High-Throughput Screening (AID 1296008). Note: nearly all actives have a fitted effect of over 60% in size. Conditions: Five cell lines viability, CellTiter-Glo ATP luminescence, 48-72 h; max response: hits give low values. In short, it runs like this: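 Cells exposed to compounds for 48 or 72 hr at 37 degrees Celsius. Viability read as ATP-coupled luminescence with CellTiter-Glo after 10 min at room temperature.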
(In general: In ATP-based viability assays light output follows the ATP content of the culture.)
With `CC[C@H]1OC(=O)[C@H](C)[C@@H](O[C@H]2C[C@@](C)(OC)[C@@H](O)[C@H](C)O2)[C@H](C)[C@@H](O[C@@H]2O[C@H](C)C[C@H](N(C)C)[C@H]2O)[C@](C)(O)C[C@@H](C)C(=O)[C@H](C)[C@H]2OC(=O)O[C@@]21C`, the max response is -4.98% (inactive). As for `COCCOc1ccc(N2CCN(CCn3ncc4c3nc(N)n3nc(-c5ccco5)nc43)CC2)cc1`, the max response is -9.01% (inactive). The value for `C/C=C/c1ccc2oc(-c3ccc(O)c(OC)c3)c(C)c2c1` was -4.11% (inactive); that for `CC1OC(OC2C(C)OC(OC3C(OC(=O)C45CCC(C)(C)CC4C4=CCC6C7(C)CCC(OC8OC(C(=O)O)C(O)C(O)C8OC8OC(CO)C(O)C(OC9OC(C)C(O)C(O)C9O)C8O)C(C)(CO)C7CCC6(C)C4(C)CC5)OC(CO)C(O)C3O)C(O)C2O)C(O)C(O)C1O` (configuration not stated) was 1.99% (inactive); that for `C[C@@H]1O[C@@H](O[C@H]2[C@H](OC(=O)[C@]34CCC(C)(C)C[C@H]3C3=CCC5[C@@]6(C)C[C@H](O)[C@H](O[C@@H]7O[C@H](CO)[C@@H](O)[C@H](O)[C@H]7O)[C@@](C)(CO)C6[C@H](O)C[C@@]5(C)[C@]3(C)C[C@H]4O)OC[C@H](O)[C@@H]2O)[C@H](O)[C@H](O)[C@H]1O[C@@H]1OC[C@@H](O)[C@H](O[C@H]2OC[C@](O)(CO)[C@H]2O)[C@H]1O` (some centres not stated) was 3.89% (inactive). For the compound `OCC1OC(Oc2cc(O)cc(/C=C/c3ccc(O)cc3)c2)C(O)C(O)C1O` (configuration not stated), the max response is 2.65% (inactive).

For `OC[C@H]1O[C@@H](OC[C@H]2O[C@@H](OC/C=C/c3ccccc3)[C@H](O)[C@@H](O)[C@@H]2O)[C@@H](O)[C@@H]1O`, the max response was 4.4% (inactive).
